Data: article PMC5540273 (PLoS ONE, 2017)

Legend:
Details in all cases: concentration: 1 μM, replicates: in singlicate; n = 1
EPHA4 = system: EPHA4
EPHA5 = system: EPHA5
EPHA6 = system: EPHA6
EPHA7 = system: EPHA7
EPHA8 = system: EPHA8
EPHB1 = system: EPHB1
EPHB2 = system: EPHB2
EPHB3 = system: EPHB3
EPHB4 = system: EPHB4
EPHB6 = system: EPHB6
ERBB2 = system: ERBB2
ERBB3 = system: ERBB3
ERBB4 = system: ERBB4
ERK1 = system: T1, ERK1
T1 construct: gene MAPK3

ERK2 = system: T2, ERK2
T2 construct: gene MAPK1

ERK3 = system: T3, ERK3
T3 construct: gene MAPK6

ERK4 = system: T4, ERK4
T4 construct: gene MAPK4

ERK5 = system: T5, ERK5
T5 construct: gene MAPK7

ERK8 = system: T6, ERK8
T6 construct: gene MAPK15

ERN1 = system: ERN1
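Further: KINOMEscan kinase panel screen.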

Row | SMILES | %Inh (EPHA4) [%] | %Inh (EPHA5) [%] | %Inh (EPHA6) [%] | %Inh (EPHA7) [%] | %Inh (EPHA8) [%] | %Inh (EPHB1) [%] | %Inh (EPHB2) [%] | %Inh (EPHB3) [%] | %Inh (EPHB4) [%] | %Inh (EPHB6) [%] | %Inh (ERBB2) [%] | %Inh (ERBB3) [%] | %Inh (ERBB4) [%] | %Inh (ERK1) [%] | %Inh (ERK2) [%] | %Inh (ERK3) [%] | %Inh (ERK4) [%] | %Inh (ERK5) [%] | %Inh (ERK8) [%] | %Inh (ERN1) [%]
1 | CS(=O)(=O)c1ccc(-c2nc3n(c2-c2ccncc2)CCC3)cc1 [SKF-105942] | 20 | 0 | 8 | 10 | 13 | 8 | 9 | 14 | 32 | 0 | 32 | 0 | 0 | 0 | 0 | 0 | 100 | 0 | 0 | 18
2 | COc1cccc(-c2cc(-c3c[nH]nc3-c3ccccn3)ccn2)c1 [GW680338] | 2 | 0 | 0 | 0 | 8 | 7 | 16 | 2 | 15 | 0 | 5 | 17 | 0 | 4 | 0 | 16 | 8 | 0 | 0 | 0
3 | O=c1cc(N2CCOCC2)nc2n(Cc3cccc(Cl)c3Cl)ccn12 [GSK2286295] | 0 | 0 | 0 | 3 | 12 | 13 | 0 | 11 | 14 | 24 | 0 | 0 | 0 | 0 | 6 | 0 | 27 | 0 | 2 | 0
4 | Cn1ccc2ncnc(Oc3ccc(NC(=O)Nc4ccccc4)cc3)c21 | 0 | 0 | 18 | 0 | 0 | 0 | 1 | 22 | 6 | 35 | 14 | 10 | 0 | 0 | 0 | 0 | 12 | 9 | 0 | 2
5 | COC(=O)c1c(-c2ccccc2)c2cc(C(=O)O)ccc2c(=O)n1Cc1ccccc1 | 0 | 0 | 0 | 0 | 0 | 6 | 12 | 0 | 0 | 0 | 0 | 0 | 2 | 0 | 16 | 0 | 0 | 0 | 0 | 0
6 | Cc1ccc(-c2cc(-c3c[nH]nc3-c3ccccn3)ccn2)cc1 [GW684088] | 7 | 0 | 8 | 10 | 15 | 9 | 0 | 9 | 20 | 7 | 43 | 36 | 0 | 37 | 0 | 3 | 18 | 0 | 0 | 0
7 | O=C(Nc1ccccc1)Nc1cccc(Oc2ccc3nccn3n2)c1 | 0 | 0 | 0 | 0 | 0 | 0 | 3 | 0 | 10 | 9 | 38 | 53 | 0 | 0 | 0 | 0 | 0 | 0 | 0 | 0
8 | Fc1cc(Cl)ccc1Nc1ccnc2cc(-c3ccc(CN4CCCCC4)o3)ccc12 [GW560116] | 0 | 0 | 24 | 0 | 30 | 12 | 10 | 0 | 12 | 51 | 1 | 31 | 4 | 0 | 0 | 0 | 8 | 0 | 0 | 0
9 | Fc1cccc(COc2nnc(-c3ccc4c(c3)CCO4)o2)c1 | 0 | 0 | 11 | 14 | 16 | 20 | 0 | 20 | 16 | 0 | 3 | 13 | 0 | 0 | 13 | 0 | 0 | 8 | 0 | 15
10 | Cc1ccc(NC(=O)Nc2cc(C(C)(C)C)nn2-c2ccccc2)cc1 [GSK1014915] | 24 | 0 | 28 | 9 | 25 | 14 | 0 | 20 | 12 | 19 | 36 | 10 | 0 | 0 | 0 | 7 | 26 | 0 | 52 | 0
